# According to PubChem BioAssay (NCI):
# About 79,000 compounds went through this panel and 15% of them were active in at least one assay; those are over-represented in the sample as a whole. Values without a mark were called inactive. Active and inactive are the calls of the source. Cut-off read from the data, not from the text of the source: active = growth inhibition above about 70%; inactive = the rest.
# What was measured:
# [1] = NCI Yeast Anticancer Drug Screen. Data for the rad50 strain (AID 155);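 note: 0% = growth of vehicle-only cultures of the same strain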; conditions: S. cerevisiae rad50 strain growth inhibition; at 50.0 µM; hits give high values
# Procedure, shortened: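 Inhibition values express reduced yeast growth in compound-treated cultures relative to vehicle-treated controls.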
# [2] = NCI Yeast Anticancer Drug Screen. Data for the mec2-1 strain (AID 157); conditions: S. cerevisiae mec2-1 strain, at 50.0 µM, hits give high values
# Procedure, shortened: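 Test agents were screened against the mec2-1 yeast strain, with defined DNA repair or cell cycle alteration. Growth was scored as inhibition against vehicle-only controls.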
# [3] = NCI Yeast Anticancer Drug Screen. Data for the sgs1 mgt1 strain (AID 161);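 note: 0% = growth of cultures given vehicle only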; conditions: S. cerevisiae sgs1 mgt1 strain, at 50.0 µM, hits give high values
# Procedure, shortened: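 Genetically altered yeast, compound exposure, growth inhibition relative to vehicle.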
# [4] = NCI Yeast Anticancer Drug Screen. Data for the cln2 rad14 strain (AID 165);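 note: 0% = growth equal to vehicle treated cultures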; conditions: S. cerevisiae cln2 rad14 strain, at 50.0 µM, hits give high values
# Procedure, shortened: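 Growth of compound-exposed yeast (cln2 rad14 genotype) measured and expressed as inhibition relative to vehicle.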
# [5] = NCI Yeast Anticancer Drug Screen. Data for the bub3 strain (AID 167); conditions: S. cerevisiae bub3 mutant strain, at 50.0 µM, hits give high values
# Procedure, shortened: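 Steps: expose the mutant yeast strain to compound; grow alongside vehicle-treated cultures; measure growth; express inhibition against the vehicle cultures.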
# [6] = NCI Yeast Anticancer Drug Screen. Data for the mlh1 rad18 strain (AID 175); conditions: S. cerevisiae mlh1 rad18 strain growth inhibition; at 50.0 µM; hits give high values
# Procedure, shortened: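 In this whole-cell yeast screen, a strain with altered DNA damage repair is challenged with compound, and its growth is measured against matched vehicle-treated controls.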
Structure (SMILES),growth inhibition [1],growth inhibition [2],growth inhibition [3],growth inhibition [4],growth inhibition [5],growth inhibition [6]
CCOc1ccccc1/C=C(/C#N)C(N)=O,10.8%,-0.5%,-26.6%,-29.9%,-50.4%,-1.3%
CCCCCCSc1n[nH]c(=S)s1,-4.25%,9.55%,18.4%,24.6%,-5.2%,13.4%
CC(=O)N(C)Cc1c(O)ccc2ccccc12,-7.25%,-21.2%,-9.9%,-9.4%,-2.25%,12.7%
CC(C)CCCC(C)C1CCC2C3CC=C4CC(OCCC(C)C)CCC4(C)C3CCC12C (stereo unspecified),55.5%,66.7%,29.4%,84.3% (active),98.1% (active),90.4% (active)
CCCCn1cnc2ccc3nc(-c4ccccc4)c(-c4ccccc4)nc3c2c1=O,43.8%,-15.4%,9.3%,4.1%,1.5%,4.65%
OCC1OCOC1C1OCOC1CO (stereo unspecified),0.55%,4.35%,3.95%,2.9%,-2.55%,-3.45%
C=C(C)C(=O)OC1C[C@H](COC(C)=O)C2CC=C(CO)C2C2OC(=O)C(=C)[C@H]12 (stereo partly specified),16.9%,15.1%,10.2%,-1.25%,-1.25%,25.1%
C=CCN1C(=O)/C(=C/c2ccc(OCC(=O)O)cc2)SC1=S,5.7%,-11.2%,0.05%,-46.6%,-1%,-13.8%
COC(=O)C(C(=O)C(=O)Nc1ccc(Br)cc1)c1nc2ccc(Cl)cc2[nH]c1=O (stereo unspecified),-11%,-5.1%,21.9%,7.05%,-1.55%,2.8%
CCOP(=O)(OCC)/C(C#N)=C/c1ccc2ccccc2c1,-7.5%,-5.05%,-16.8%,-16.3%,5%,-13.6%
Cc1cc(C(=O)c2ccccc2)ccc1[N+](=O)[O-],23.1%,-11%,-7.35%,-0.5%,-0.65%,7.1%
N#CC1CC=CCC1 (stereo unspecified),19.4%,4.95%,0.35%,15.2%,-12.9%,-5.65%
CN(C)CCCOCCn1c2c(c3ccccc31)CCCC2,19.2%,-1.2%,12.9%,-2.95%,15.8%,-89.5%
COc1ccc2c(c1OC)C1(CCN(C)C)CC(O)CCC1C=C2 (stereo unspecified),20.4%,7.95%,5.75%,-4.6%,13.2%,18.1%
CN(C)CCCOc1ccc(/C=C2/CCC/C(=C/c3ccc(OCCCN(C)C)cc3)C2=O)cc1,22.6%,14.8%,19.8%,26.1%,18.7%,3.35%
CCOC(=O)NCC1(c2ccccc2)CCN(Cc2ccccc2)CC1,-9.75%,-17.6%,-11.9%,1.35%,-14.9%,-1.7%
C[n+]1cn(C2=C([O-])c3ccccc3C(=O)/C2=N\S(=O)(=O)c2ccccc2)c2ccccc21,0.95%,4.8%,2.4%,-0.6%,4.35%,-28.9%
CN(O)C(=O)Cc1ccccc1,3.5%,6.05%,-0.1%,15.8%,13.9%,16.4%
C/C=C/c1ccc2oc(-c3ccc(OC4OC(C)C(O)C(O)C4O)cc3)c(C)c2c1 (stereo unspecified),98.9% (active),99% (active),99.2% (active),98.7% (active),98.5% (active),51.9%
CCCc1n[nH]c(=S)n1N1C(=S)NC(C)(C)C=C1C,-1.8%,-2%,18.1%,-10.8%,4.1%,17.2%
CC1(C)C(=O)C(C)(C)C(=O)C(C)(C)C1=O,2.45%,-15.7%,5.4%,16.9%,11.3%,-0.3%

Structure (SMILES),growth inhibition [1],growth inhibition [2],growth inhibition [3],growth inhibition [4],growth inhibition [5],growth inhibition [6]
O=C1C(c2ccccc2)=C(c2ccccc2)/C1=C\c1ccc(Cl)cc1Cl,7.4%,-5.9%,-13.9%,-8.9%,5.5%,-13.8%
Cn1c2c(cc(-c3ccccc3)c1=O)COc1ccccc1-2,31.1%,-13.9%,26.2%,2.45%,23.7%,24.1%
O=C(O)C1C=CCN1 (stereo unspecified),0.8%,1.2%,0.15%,-6.55%,-18.6%,-3.5%
Cc1[nH]ccc(=O)c1OC(=O)C12CC3CC(CC(C3)C1)C2,15.8%,16.6%,36%,19.2%,2.7%,23%
COC(=O)/C=C/c1c(=O)c(C(=O)OC)cn2cnc3nc[nH]c3c12,-14.5%,2.35%,-20.6%,-13.3%,-5.9%,-5.8%
O=C(CBr)c1cc(-c2ccc(Cl)cc2)nc2c(-c3ccccc3)cccc12,14.2%,1.2%,27.6%,48.9%,2.15%,14.4%
CCOC(=O)/C(C#N)=C\N(C)C,8.75%,-12.7%,5.65%,5.65%,9.65%,13.5%
COc1ccc(SC/C(=N\NOS(=O)(=O)c2ccc(C)cc2)c2ccccc2)cc1,85.1% (active),34.1%,93.3% (active),61%,61%,87.7% (active)
CSc1nc(-c2ccc(C)cc2)c(C#N)c(=O)[nH]1,6.25%,4.9%,-9.45%,24.2%,0.4%,-55.9%
Cc1cc(=O)[nH]c2ccc(-c3ccc4[nH]c(=O)cc(C)c4c3)cc12,21.4%,-17.2%,31.3%,5.15%,23.1%,18%
N#Cc1cnn(-c2ccc(Br)cc2)c1N,11.4%,0.6%,3.1%,-33.8%,-7%,6.3%
COc1cc2c(c3c1c(=O)c1ccc(F)cc1n3C)C=CC(C)(C)O2,-4.35%,-28.6%,-16.9%,-23.9%,-7.7%,-5.6%
CSc1n[n+](-c2ccccc2)cs1,6.3%,6.15%,4.4%,6.9%,21.7%,-3.35%
Cc1nc(C)c(Cc2ccccc2)o1,1.05%,20.9%,18.1%,27.6%,5.3%,30.7%
O=C(CC(=O)c1cccc([N+](=O)[O-])c1)C(=O)Nc1ccccc1,-30.5%,-28.8%,14.7%,11.1%,-8.05%,-5.55%
COc1ccc(C2SCC(=O)N2c2nncs2)cc1F (stereo unspecified),6.2%,1.55%,20.9%,2.9%,12.6%,20.2%
COc1cc2c[n+](C)c3c4ccccc4ccc3c2cc1OC,40.4%,55.2%,18.9%,2.75%,22.2%,38.5%
CC1CNCC(C)N1C(=O)c1ccccc1 (stereo unspecified),3.85%,5.15%,-7.7%,3.25%,1.5%,-39.5%
CC1SC2(C(=O)Nc3ccccc32)N(c2ccc(O)cc2)C1=O (stereo unspecified),6.25%,-2.75%,9.45%,2%,7.9%,14.8%
CC(=O)OC1[C@H](OC(C)=O)C2=C(C)[C@@H](OC(C)=O)C[C@@]2(C(C)(C)O)[C@@H](OC(C)=O)[C@H]2[C@@]1(C)[C@@H](OC(C)=O)CC(OC(C)=O)[C@]21CO1 (stereo partly specified),3.4%,29.9%,-20.3%,7.05%,-32.8%,-59%
